# Screening data: PubChem, several laboratories
# Bcl-xL primary: blocks human Bcl-xL binding to Bim BH3 peptide; GST-Bcl-xL / FITC-Bim BH3 peptide fluorescence polarization; inhibition, % at 10.9 µM; actives 0.7% (n = 320,000); Q07817; AID 2129;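 active = inhibition above the mean of all tested compounds plus 3 SD, cutoff set per campaign, cut at about 30% in these data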;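 note: 0% = DMSO wells and 100% = unlabeled Bim-BH3 peptide competitor; inhibitors lower millipolarization by displacing the labeled peptide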
# Target sequence (Q07817 whole entry, looked up): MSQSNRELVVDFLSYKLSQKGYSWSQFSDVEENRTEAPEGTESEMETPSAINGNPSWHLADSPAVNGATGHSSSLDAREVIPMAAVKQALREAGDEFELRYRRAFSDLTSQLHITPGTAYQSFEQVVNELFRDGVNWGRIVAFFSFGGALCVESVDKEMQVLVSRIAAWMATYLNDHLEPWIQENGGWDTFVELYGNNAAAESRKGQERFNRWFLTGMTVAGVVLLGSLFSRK
# GLD-1 TGE inh: GLD-1-TGE RNA interaction inhibition (C. elegans); AID 2280; purified GLD-1 + fluorescein TGE RNA, fluorescence polarization; inhibition, % at 5.96 µM; actives 0.44% (n = 320,000);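 active = percent inhibition above a per-plate cutoff, the plate mean of test compounds plus 3 SD, cut at about 30% in these data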;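 note: 0% = DMSO wells with GLD-1 and probe and 100% = wells lacking GLD-1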
# Mcl1 Noxa PPI: disrupts binding of human Mcl-1 to Noxa peptide; actives 1.5% (n = 220,000); inhibition, % at 21.7 µM; Q07820; TR-FRET Mcl-1/Noxa peptide binding, 2 h;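 active = compounds that cut the protein-peptide binding signal by more than 50% relative to plate controls in a single-dose test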;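 note: His-tagged Mcl-1 with rhodamine Noxa BH3 peptide and terbium anti-His antibody; 0% = Mcl-1 plus Noxa peptide wells and 100% = peptide-only wells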
# Bim-Mcl-1: inhibitors of Bim-Mcl-1 interaction, human; Bead-based flow cytometry, Bim peptide-Mcl-1 binding; inhibition, % at 10 µM; actives 0.1% (n = 190,000); AID 1009; in the data active = inhibition above about 40%;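 note: 0% = no compound tracer wells and 100% = peptide blocker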
# Mcl1-Bid inh: Mcl-1/Bid interaction inhibition. Q07820. TR-FRET Mcl-1/Bid-Dy647 peptide binding, 1536-well. inhibition, % at 21.7 µM. actives 0.97% (n = 220,000). AID 1021;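 active = compounds that cut the binding signal by more than half at the single screening dose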;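 note: His-tagged Mcl-1 with europium anti-His antibody binding Bid BH3 peptide; 0% = Mcl-1 plus peptide wells and 100% = peptide-only wells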
# MCL1-BIM inh: disrupts human MCL1 binding to BIM-BH3 peptide; Q07820; AID 2057; inhibition, % at 10.9 µM; actives 0.68% (n = 320,000); GST-MCL1 / FITC-Bim-BH3 fluorescence polarization;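 active = inhibition above the mean inhibition of all tested compounds plus 3 SD, set per campaign, cut at about 40% in these data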;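 note: 0% = DMSO wells and 100% = unlabeled Bim-BH3 peptide control; higher means more loss of mP so more displacement of Bim peptide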
# Bcl-xL conf: counter-screen for MCL1 inhibitors: confirmation of human Bcl-xL inhibitors | AID 2166 | actives 54% (n = 1,700) | shares compounds with MCL1-BIM inh | inhibition, % at 10.9 µM | GST-Bcl-xL / FITC-Bim BH3 peptide FP binding;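 active = inhibition above a cutoff equal to the mean inhibition of all tested compounds plus 3 SD, cut at about 30% in these data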;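 note: 0% = DMSO wells and 100% = unlabeled Bim BH3 control peptide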
# MCL1 BIM confirm: MCL1-BIM-BH3 interaction inhibition, confirmation; actives 61% (n = 1,700); inhibition, % at 10.9 µM; GST-MCL1 / FITC-Bim-BH3 fluorescence polarization; shares compounds with MCL1-BIM inh;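 active = inhibition above the average of all tested compounds plus 3 SD, cut at about 40% in these data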;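 note: 0% = DMSO wells and 100% = unlabeled Bim-BH3 control peptide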
# * hit, by the source's call; x = no result given; + = active, no number. A selection: hits, their analogues and other compounds. The true share with any hit is near 2.3%.
SMILES,Bcl-xL primary,GLD-1 TGE inh,Mcl1 Noxa PPI,Bim-Mcl-1,Mcl1-Bid inh,MCL1-BIM inh,Bcl-xL conf,MCL1 BIM confirm
CCCCNC(=O)Oc1c(Br)cc2sc(=O)oc2c1Br,30,12,52*,x,-24,77*,36*,58*
COC(=O)C1=COC(C)C2CN3CCc4c([nH]c5ccccc45)C3CC12 (centres undefined),89*,48*,9,25,-30,91*,62*,80*
CCOc1ccc(NC(=O)c2cccc(-n3cccc3)c2)cc1S(=O)(=O)N1CCOCC1,0,12,x,x,x,67*,4,56*
COc1c(O)cccc1[C@H](O)C1CCN(CCc2ccc(F)cc2)CC1,50*,66*,x,x,x,56*,56*,60*
Cc1cc(NC(=O)/C(C#N)=C/c2ccco2)n(-c2ccccc2)n1,1,7,8,-2,-23,-2,x,x
COc1ccc(OC)c2c1C(=O)C(Cl)=C(Cl)C2=O,39*,18,99*,x,-78,71*,47*,65*
CC1(C)CC(=O)C2=C(C1)OC1=C(C(=O)CC(C)(C)C1)C2c1ccc(O)cc1O,174*,128*,41,-5,-20,+,148*,194*
COc1ccc(C(=O)NNC2=Nc3cccc4cccc2c34)cc1,-5,-3,1,0,-7,-5,x,x
CC(=O)Nc1sc(N/N=C/c2ccc(C)cc2)nc1-c1ccc(C)cc1,4,-3,24,x,-38,12,x,x
Cn1c(CNc2ccc(O)cc2)nc2ccccc21,56*,92*,x,x,x,66*,81*,82*
CC1CN(CCCCOc2ccc3ccccc3c2)CC(C)O1 (centres undefined),2,6,35,-3,8,7,x,x
Cn1c(N)c(C(=O)CSc2nnnn2-c2ccccc2)c(=O)n(C)c1=O,-8,-9,-8,x,-6,-4,x,x
O=C(CN(C(=O)CNC(=O)c1cccs1)c1ccc(F)cc1)NC1CCCC1,5,7,x,x,x,4,x,x
N#CC1=C(N)Oc2cc(N)ccc2C1c1ccc(F)cc1 (centres undefined),6,2,0,-4,-17,5,x,x
CN1CCc2c(sc(NC(=O)c3cc(Cl)sc3Cl)c2C(N)=O)C1,1,-8,x,x,x,48*,7,13
Cc1cc(C(=O)Nc2cccc(S(=O)(=O)N3CCCC3)c2)c2ccccc2n1,6,-8,x,x,x,-3,x,x
COC(=O)C(C)Oc1cc(C)ccc1COc1ccc(-n2nc(C)n(C(F)F)c2=O)cc1 (centres undefined),4,-6,x,x,x,-4,x,x
Cc1ccccc1CN(C)Cc1cc(=O)oc2c(C)c(C)ccc12,3,-8,x,x,x,64*,12,7
C/C=C/C(=O)Nc1cccc(C2=NOC3(C2)C[C@@H](C(N)=O)N(C(=O)c2cc([N+](=O)[O-])cc([N+](=O)[O-])c2C)C3)c1 (some centres undefined),0,1,15,x,-2,1,x,x
COc1ccccc1NC(=O)CSc1sc2c(O)cc(=O)[nH]c2c1C#N,18,1,x,x,x,45*,16,27
CC(=O)Nc1ccc(Nc2ccc3c4c(cc(=O)n3C)-c3ccccc3C(=O)c24)cc1,61*,28,56*,8,1,57*,61*,70*
COc1ccc(/C=N/NC(=O)c2cccc([N+](=O)[O-])c2)cc1O,-4,-3,27,0,-31,3,x,x
Cc1ccccc1N=Cc1cccc(O)c1O,36*,0,16,-1,-5,65*,37*,56*
CC(=O)Nc1ccc(N=Cc2nc(-c3ccc(C)cc3)oc2O)cc1,89*,31*,65*,2,64*,90*,60*,61*
Cc1onc(-c2ccccc2Cl)c1C(=O)NCc1ccco1,24,2,37,0,-15,66*,28,65*
